Source: PubChem BioAssay (National Center for Advancing Translational Sciences (NCATS))
An excerpt weighted towards active compounds, which were near 11% of everything screened.
IL1B secr inh = inflammasome signaling inhibition, IL-1 beta readout. activity change, % at 57.5 µM. THP-1 LPS/ATP IL-1B secretion, AlphaLISA, 16 h; active compounds read low. hit rate 4.7% among 360,000; in the data active = activity change below about -50%; inconclusive = mostly about -30% to -49%
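Secreted IL-1B measured by AlphaLISA bead assay after 16 h compound exposure of THP-1 cells; compounds (final up to 57.5 uM) added 1 h before LPS (250 ng/mL) and ATP (1.25 mM) stimulation; lower signal means less secretion.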
VP16 counter = inhibits Gal4-VP16 luciferase reporter, ROR gamma counter-screen; Drosophila S2 Gal4-VP16 UAS-luciferase, luminescence, 20 h; Potency, µM (highest dose often 53.6 µM), usual class: inhibitors; hit rate 3.5% among 310,000; AID 2546;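 also: Gal4-VP16 expression switched on by copper sulfate through the metallothionein promoter; nearly all actives have a fitted effect of over 50% in size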
MCF10A rereplic = DNA re-replication induction in MCF 10a cells; MCF 10A DNA re-replication, Hoechst nuclear intensity, 48 h; Potency, µM (doses to about 46.1 µM), actives largely listed as activators; hit rate 2.9% among 350,000; AID 624296; also: nearly all actives have a fitted effect of over 50% in size
RORg inh = ROR gamma (mouse) transcription inhibition; Drosophila S2 Gal4-RORgamma UAS-luciferase reporter, 20 h; Potency, µM (top dose mostly 53.6 µM), hits mostly inhibitors; hit rate 5.4% among 310,000; AID 2551; also: nearly all actives have a fitted effect of over 60% in size
Target sequence (P51450 whole entry, looked up, the tested form may be a part): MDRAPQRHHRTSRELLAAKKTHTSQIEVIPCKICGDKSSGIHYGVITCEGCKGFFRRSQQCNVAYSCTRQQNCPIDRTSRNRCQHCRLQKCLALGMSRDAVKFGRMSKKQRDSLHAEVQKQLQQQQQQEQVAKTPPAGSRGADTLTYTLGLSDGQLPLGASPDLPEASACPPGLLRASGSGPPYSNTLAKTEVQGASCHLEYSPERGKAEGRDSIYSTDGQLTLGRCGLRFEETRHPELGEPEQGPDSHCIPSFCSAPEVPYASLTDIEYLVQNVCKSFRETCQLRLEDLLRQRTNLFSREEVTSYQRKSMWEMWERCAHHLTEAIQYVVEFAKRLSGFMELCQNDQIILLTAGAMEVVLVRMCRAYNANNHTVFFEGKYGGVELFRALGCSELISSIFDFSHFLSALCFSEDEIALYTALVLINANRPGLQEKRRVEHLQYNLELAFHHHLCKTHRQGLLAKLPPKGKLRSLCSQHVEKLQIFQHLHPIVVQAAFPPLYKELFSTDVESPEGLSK
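Stable Schneider cell line, Gal4 DNA-binding domain fused to ROR gamma, UAS-luciferase. Cmpd 1 hr RT → CuSO4 700 uM final → 20 hr RT → luciferase reagent 10 min → luminescence.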
SW480 rerep = induces DNA re-replication in SW480 colon adenocarcinoma cells. Potency, µM (doses to about 46.1 µM), usual class: activators. hit rate 1.8% among 340,000. SW480 DNA re-replication, Hoechst DNA content imaging, 48 h. AID 624297; also: nearly all actives have a fitted effect of over 55% in size
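Compounds, transferred as 23 nL by pin tool, were incubated with cells for 48 hr; DNA content per nucleus was then quantified by Hoechst staining and fluorescence plate imaging.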
Each line names hits and unclear results; the compound was inactive in the other large screens. Unless noted, calls follow the shape of the dose curve; as a rule, active = well fitted curve in the direction sought with a large enough effect; inconclusive = small, poorly fitted or top-dose-only effect, or another doubt; inactive = no such curve, though single readings can be large; an effect the other way counts as inactive or inconclusive.

COc1ccccc1N1CCN(C2CC(=O)N(c3cccc(Cl)c3)C2=O)CC1 (stereo not given)	none
Cc1cccc(NC(=S)NC2CC3CCCC(C2)N3CC(C)C)c1C (stereo not given)	none
COC(=O)CSC1=NS(=O)(=O)c2ccccc21	IL1B secr inh inconclusive, MCF10A rereplic 13µM, SW480 rerep inconclusive (no result: VP16 counter)
O=C(Nc1ccc2c(c1)OCCO2)C1c2ccccc2OCC(=O)N1CCc1ccccc1 (stereo not given)	none (no result: VP16 counter, MCF10A rereplic, RORg inh, SW480 rerep)
O=C1C[C@@H](O)[C@@H](O)[C@H]2[C@@H]3C(=O)N(C4CCCCC4)C(=O)[C@@H]3CC[C@H]12	none (no result: IL1B secr inh, MCF10A rereplic, SW480 rerep)
C=CCn1c(N)c(C(=O)Nc2cccc(C)c2)c2nc3ccccc3nc21	IL1B secr inh -61, MCF10A rereplic inconclusive, SW480 rerep inconclusive
C=C1CCN(C(CC(C)C)C(=O)NCc2ccc(Cl)c(Cl)c2)S(=O)(=O)c2ccccc21 (stereo not given)	none (no result: IL1B secr inh, MCF10A rereplic, SW480 rerep)
NC(=O)NC(N)=O	none (no result: IL1B secr inh, MCF10A rereplic, SW480 rerep)
COc1ccc(O[C@H]2C=C[C@@H](c3ccccc3)O[C@H]2COC(=O)CC/C(C)=N\OC[C@@H](O)[C@H]2O[C@H]3OC(C)(C)O[C@H]3[C@@H]2O)cc1	none (no result: IL1B secr inh, MCF10A rereplic, SW480 rerep)
COc1ccccc1CN(C)C(=O)c1cc(-c2cccs2)nc2ccccc12	MCF10A rereplic 18.4µM
CCN1C(=O)/C(=C/c2ccc(C)o2)N(C)C1=S	VP16 counter 12.6µM, MCF10A rereplic inconclusive, RORg inh inconclusive, SW480 rerep 18.4µM
Cn1c2ccccc2c2cc(C(=O)NNC(=O)CCl)sc21	IL1B secr inh -133, MCF10A rereplic 21µM, RORg inh 14µM, SW480 rerep inconclusive
Cn1c(SCc2c(F)cccc2Cl)nnc1-c1cccs1	MCF10A rereplic 6.5µM, SW480 rerep inconclusive
O=C(C[n+]1ccccc1)N/N=C/c1ccc(Cl)cc1	none (no result: VP16 counter, RORg inh)
COc1ccc(CC2(CO)CCN(C/C=C/c3ccccc3OC)CC2)cc1	IL1B secr inh -81
Cc1nc(NCCc2ccccc2)c2nnn(Cc3ccccc3)c2n1	none
Clc1cccc(Cl)c1CO/N=C/c1c(-c2ccccc2)nc2n1CCS2	MCF10A rereplic inconclusive, RORg inh 7.08µM
O=C(NCc1cc([N+](=O)[O-])ccc1O)c1cc(-c2ccncc2)nc2ccccc12	VP16 counter 8.9µM, MCF10A rereplic inconclusive, RORg inh 14µM
O=C(N/N=C/c1c(O)ccc2ccccc12)Nc1ccccc1	none (no result: VP16 counter, RORg inh)
O=C(ONC1=NCCCCC1)c1ccc([N+](=O)[O-])cc1	RORg inh 10µM
CN1CCN(c2nc(-c3ccccc3)nc(-c3ccc(F)cc3)c2C#N)CC1	IL1B secr inh -61, MCF10A rereplic inconclusive, SW480 rerep inconclusive
COc1ccc(SCCN2CCN(CCc3ccccc3)CCC2=O)cc1	VP16 counter inconclusive, RORg inh 10µM (no result: IL1B secr inh, MCF10A rereplic, SW480 rerep)
O=C(N/N=C/c1cccnc1)c1sc2ccccc2c1Cl	IL1B secr inh inconclusive, VP16 counter 25.1µM, RORg inh 12.6µM, SW480 rerep inconclusive
Cc1[nH]n(-c2ccccc2)c(=O)c1C=Nc1ccc(S(=O)(=O)N=C(N)N)cc1	none
CCCOc1ccc(-c2nn(-c3ccccc3)cc2/C=C2\SC(N)=NC2=O)cc1	MCF10A rereplic 4.6µM, SW480 rerep inconclusive
CCOC(=O)c1nn(-c2cccc(OC)c2)c2nc(Nc3ccccc3)cc(=O)n12	VP16 counter inconclusive, MCF10A rereplic inconclusive, SW480 rerep 23.1µM
Cc1cc(Br)ccc1NC(=O)CNC(=O)c1cnn(C)c1	none (no result: VP16 counter, RORg inh)
O=C(Cc1ccc(Cl)cc1)Nc1ccc(Br)cn1	SW480 rerep inconclusive
Cc1ccc(SCC(=O)Nc2ccc3c(c2)C(=O)N(C)C3=O)cc1	none
COc1ccccc1/C=N/NC(=O)c1ccccc1NS(=O)(=O)c1ccc(C)cc1	VP16 counter inconclusive, RORg inh 13µM
O=C(N/N=C\c1c(O)ccc2ccccc12)c1ccc(O)cc1	VP16 counter 5.6µM, RORg inh 5µM, SW480 rerep inconclusive
CC(=O)c1c(N2CCOCC2)[nH]c(-c2ccccc2)nc1=S	VP16 counter 5.01µM, RORg inh 1.12µM
CC(C)N(CC(=O)Nc1ccc(Cl)cc1C(F)(F)F)C(=O)CCl	IL1B secr inh -115, MCF10A rereplic inconclusive, RORg inh inconclusive, SW480 rerep inconclusive
COc1cc(OC)c(NC2=CC(=O)C(=O)c3ccccc32)cc1Cl	IL1B secr inh inconclusive, VP16 counter inconclusive, RORg inh inconclusive, SW480 rerep inconclusive
CC1(C)CC(CC(=O)Nc2ccc([N+](=O)[O-])cc2)C(=O)O1 (stereo not given)	none
COc1ccc(-c2nc(-c3ccccn3)nc(N3CCN(C)CC3)c2C#N)cc1	IL1B secr inh inconclusive, RORg inh 1.4µM
NC(=O)CSc1nnc(-c2cc3ccccc3o2)n1Cc1ccccc1	RORg inh inconclusive
CC1CN(c2ncc(/C=N/NC(=O)c3ccccc3O)s2)CC(C)O1 (stereo not given)	VP16 counter 1.3µM, RORg inh 0.35µM
CC(NC(=O)CN1C(=O)NC2(CCc3ccccc32)C1=O)c1ccc2c(c1)OCCO2 (stereo not given)	none (no result: VP16 counter, RORg inh)
COc1ccc(C(O)c2nc(-c3ccc4ccccc4c3)cs2)cc1 (stereo not given)	none (no result: VP16 counter, MCF10A rereplic, RORg inh, SW480 rerep)
CC(C)OCCCNC(=O)c1c(N)n(/N=C/c2cccs2)c2nc3ccccc3nc12	MCF10A rereplic 8.2µM, SW480 rerep inconclusive
CC(C)(C)CN1CCNC[C@H]1Cc1cccc2ccccc12	IL1B secr inh inconclusive (no result: VP16 counter, RORg inh)
COC(=O)C1(C(=O)OC)c2ccccc2CN(S(=O)(=O)c2ccc(C)cc2)C1CC(C)=O (stereo not given)	none (no result: VP16 counter, MCF10A rereplic, RORg inh, SW480 rerep)
O=C1CN(C(=O)c2ccc(Cl)c([N+](=O)[O-])c2)c2ccccc2N1	IL1B secr inh -78.3
Cc1[nH]n(-c2ccccc2)c(=O)c1/C=N/N(c1ccccc1)c1ccccc1	VP16 counter inconclusive, MCF10A rereplic inconclusive, RORg inh 5.6µM, SW480 rerep inconclusive
O=C(CCC(=O)Nc1ccccc1Cl)NNC(=O)Nc1cccc([N+](=O)[O-])c1	none
COc1ccc(CC(=O)Nc2cc(S(C)(=O)=O)ccc2Cl)cc1S(=O)(=O)N1CCOCC1	none (no result: VP16 counter, RORg inh)
COc1cc(/C=N/NC(=O)CC23CC4CC(CC(C4)C2)C3)cc(Br)c1OCC(=O)N(C)C	VP16 counter inconclusive, MCF10A rereplic 18µM
CC(=O)N1CCN(C(=O)COC(=O)/C=C/c2ccc(C(F)(F)F)cc2)CC1	IL1B secr inh inconclusive (no result: VP16 counter, RORg inh)
COc1ccc(-c2cn(/N=C/c3ccc(Cl)cc3Cl)c(N)n2)cc1	IL1B secr inh -66
CCCCC[C@H](C)N1C[C@@H](COCc2ccccc2)Oc2cc(N3CC[C@H](N(C)C)C3)ccc2S1(=O)=O	IL1B secr inh -50 (no result: VP16 counter, MCF10A rereplic, RORg inh, SW480 rerep)
COC(CNC(=O)c1cccnc1)OC	none
COCCNC(=O)/C(C#N)=C/c1cc(C)n(C2CCCCC2)c1C	VP16 counter inconclusive
CN(Cc1ccc(N(C)C)cc1)C(=O)c1cc2ccccc2o1	none
NC(=O)C1CCN(c2oc(-c3ccccc3F)nc2S(=O)(=O)c2ccc(Cl)cc2)CC1	none
CC(C(=O)N(C)C1CCCCC1)N1CCC(C(N)=O)CC1 (stereo not given)	none
Cc1ccc2nc3nc(NCC4CCCO4)c(C(=O)NC4CCCC4)cc3c(=O)n2c1 (stereo not given)	MCF10A rereplic 2.59µM
CC(/C=C/C=C(C)/C=C/C(=O)O)=C\C=C\C=C(C)\C=C\C=C(C)\C=C\C(=O)O	none (no result: IL1B secr inh, MCF10A rereplic, SW480 rerep)
COc1ccc2cc3c(N)c(C(=O)NCc4ccco4)sc3nc2c1	IL1B secr inh -63, VP16 counter inconclusive, MCF10A rereplic inconclusive, RORg inh inconclusive
CSc1cccc(CNC(=O)C2CCC(=O)N(CC3CCCCC3)C2)c1 (stereo not given)	none
